Reference: PubChem BioAssay AID602229 (The Scripps Research Institute Molecular Screening Center, 2012)
Among all 360,000 compounds or so, about 1,300 (0.36%) were called active. Many of the other results were omitted from the sample, so actives are more common in it than they were. Values without a mark were called inactive.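 How the source made its calls: active means inhibition above the mean of all tested compounds plus 3 SD (cut at about 70% in these data); inactive means the rest.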

Biological target: Photoreceptor-specific nuclear receptor (Homo sapiens) (UniProt Q9Y5X4)
Assay: NR2E3 agonists in two-hybrid cells, primary screen, cell-based, luminescence, CHO-S, Gal4-NCOR/VP16-NR2E3 (AID 602229);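 further: 0% = DMSO with NR2E3 transfected cells and 100% = cells lacking NR2E3 construct; higher means lower luciferase signal from less NR2E3 corepressor binding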
Settings: luciferase, at 3.98 µM, active compounds read high

Photoreceptor-specific nuclear receptor (Homo sapiens), sequence (Q9Y5X4 whole entry, looked up, the tested form may be a part): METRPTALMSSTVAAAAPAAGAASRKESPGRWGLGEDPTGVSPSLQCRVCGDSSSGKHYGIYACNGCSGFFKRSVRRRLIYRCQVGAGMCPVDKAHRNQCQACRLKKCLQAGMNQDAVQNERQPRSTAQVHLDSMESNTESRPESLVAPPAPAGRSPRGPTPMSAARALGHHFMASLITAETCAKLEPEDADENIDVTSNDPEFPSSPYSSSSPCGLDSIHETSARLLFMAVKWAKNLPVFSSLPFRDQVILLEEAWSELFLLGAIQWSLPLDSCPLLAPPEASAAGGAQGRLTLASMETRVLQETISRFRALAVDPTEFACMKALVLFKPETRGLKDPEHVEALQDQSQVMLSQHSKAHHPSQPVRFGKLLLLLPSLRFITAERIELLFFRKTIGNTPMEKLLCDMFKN

Row | SMILES | inhibition of corepressor binding
1 | Cn1nccc1C(=O)NC1CCCc2c1cnn2-c1ccccc1F (configuration not stated) | 105% (active)
2 | COc1ccccc1CNC(=O)CNC(=O)c1cn(-c2ccccc2OC)c(=O)c2ccccc12 | 6.65%
3 | Cc1csc(OCC(=O)Nc2ccc(C)c(C)c2)n1 | -16.6%
4 | CCOC(=O)C1CCN(S(=O)(=O)c2c(C)noc2C)CC1 | -11.3%
5 | Cc1ccc(CN(N=Nc2nonc2N)c2nonc2N)c(C)c1 | -19.7%
6 | OC[C@@H]1CN(Cc2ccc(F)cc2)C[C@H](n2cnc3c(NC4CCCC4)ncnc32)O1 | -45.5%
7 | Oc1ccc(Br)cc1/C=N/Nc1ccccn1 | 87.1% (active)
8 | O=C(Nc1ccc(Br)cc1)c1cc(S(=O)(=O)Nc2ccccn2)ccc1Cl | 0.47%
9 | Cc1ccc(S(=O)(=O)NCc2nc3ccccc3c(=O)n2N)cc1 | 22.2%
10 | O=C(Nc1ccccn1)C1CCN(S(=O)(=O)c2ccc3c(c2)OCCO3)CC1 | -51.8%
11 | CCOCc1c(C(=O)N2CCN(Cc3ccc(Br)s3)CC2)oc2ccccc12 | -14.4%
12 | CCc1nc2ccc(C(=O)NC3CCN(Cc4ccccc4)CC3)cn2c1N(CC)CCOC | -6.67%
13 | COc1ccccc1CNc1nc(Nc2ccccc2Cl)c2sccc2n1 | 64.7%
14 | COC(=O)c1ccc(C(=O)NC2CC(C)(C)Cc3c2cnn3-c2ccc(F)cc2)nc1 (configuration not stated) | -87.5%
15 | Cc1ccc(Cn2cc(CN3CC(N4CCN(C)CC4)CS3(=O)=O)nn2)cc1 (configuration not stated) | 9.78%
16 | COc1ccc(C(=O)NC2CC(C)(C)Cc3c2cnn3-c2ccccc2C)o1 (configuration not stated) | -34.2%
17 | Cc1ccc(NC(=O)c2sccc2C)cc1[N+](=O)[O-] | -86.2%
18 | CCOC(=O)N1CCN(C(=O)C2CCN(Cc3ccc(OC)cc3OC)CC2)CC1 | 9.52%
19 | CCOc1ccc(S(=O)(=O)n2ccnc2)c2ccccc12 | 17.1%
20 | Cc1ccc(NC(=O)C(C)Sc2nnc(C3CC3)n2C2CC2)cc1S(=O)(=O)N1CCOCC1 (configuration not stated) | 13%
21 | C/C(=N\NC(=S)NCc1ccccc1)C1CCCCC1 | 14.7%

Row | SMILES | inhibition of corepressor binding
22 | CCCN(CC(=O)Nc1ccc(OC)c(OC)c1)CC(=O)Nc1ccc(F)c(F)c1F | -8.16%
23 | Cc1ccc(NC(=O)CN(C)CC(=O)Nc2cccc(F)c2)cc1[N+](=O)[O-] | 84.2% (active)
24 | O=C1CC(=O)Nc2cc(S(=O)(=O)N3CCN(c4cccc(C(F)(F)F)c4)CC3)ccc2N1 | -3.07%
25 | COc1cc(CC(=O)Nc2nc(-c3ccc(F)c(F)c3)cs2)cc(OC)c1OC | 103% (active)
26 | CCCn1c(C)cc(C(=O)COC(=O)c2c(C)nn(-c3ccccc3)c2C)c1C | 17.1%
27 | CCn1nc(C)c(CN2CCN(Cc3ccc(OC)c(C)c3C)C(CCO)C2)c1C (configuration not stated) | -29.8%
28 | CC(=O)c1ccc(NC(=O)C2CCCN2S(=O)(=O)c2cccs2)cc1 (configuration not stated) | -7.87%
29 | COC(=O)c1ccc2c(c1)S(=O)(=O)NC2C (configuration not stated) | 1.74%
30 | COc1ccc(CC(=O)Nc2nc(-c3ccc(F)c(F)c3)cs2)cc1OC | 103% (active)
31 | O=C(CN1C(=O)CCS(=O)(=O)c2ccccc21)NCc1ccc(F)cc1 | -8.57%
32 | COC(=O)c1ccc(NS(=O)(=O)c2cc3c4c(c2)C(C)C(=O)N4CCC3)cc1 (configuration not stated) | -17.2%
33 | CC(C(=O)N1CCOCC1)N1c2cccc3cccc(c23)S1(=O)=O (configuration not stated) | -0.03%
34 | CCOC(=O)N1CCN(C(=O)c2ccc(S(=O)(=O)Nc3cccc(C(F)(F)F)c3)cc2)CC1 | 78.3% (active)
35 | CCOC(=O)c1cccc(NS(=O)(=O)c2c(C(=O)N3CCCCCC3)c(C)n(C)c2C)c1 | -3.88%
36 | O=C(c1ccc(N2CCCC2=O)cc1)N1CCN(c2ccc(C(F)(F)F)cc2[N+](=O)[O-])CC1 | 82.8% (active)
37 | Cc1ccc(N(CCC(=O)O)S(=O)(=O)c2cccc(C(F)(F)F)c2)cc1 | 4.8%
38 | CCN(CC)C(=O)C1=C(C)N(Cc2ccc(C(C)(C)C)cc2)C(=O)C(CC(=O)NCc2cccc3ccccc23)C1 (configuration not stated) | 20.9%
39 | c1ccc(-c2nccc(-c3ccc(-n4cnc5ccccc54)cc3)n2)nc1 | 34.3%
40 | C=CCn1c(C)cc(C2=NNC(=NCC)SC2)c1C | 89.3% (active)
41 | CCOc1ccc(NC(=O)CN(C)C(=O)COc2cccc(CC)c2)cc1OCC | 2.58%
42 | COc1ccc(C(=O)NC2CC(C)(C)Cc3c2cnn3-c2ccccc2)c(OC)c1 (configuration not stated) | -23.7%
